# Screening data as filed in PubChem.
# Compounds with a hit are over-represented: about 9.2% of the library has one in this group of screens.
# FLuc counter – counter-screen for miR-21 project: firefly luciferase inhibitors or activators | Potency, µM (top dose mostly 57.5 µM), usual class: inhibitors | purified FLuc, Km substrates, luminescence inhibition | P08659 | 6.9% of 360,000 active; note: nearly all actives have a fitted effect of over 55% in size
# Target sequence (P08659 whole entry, looked up): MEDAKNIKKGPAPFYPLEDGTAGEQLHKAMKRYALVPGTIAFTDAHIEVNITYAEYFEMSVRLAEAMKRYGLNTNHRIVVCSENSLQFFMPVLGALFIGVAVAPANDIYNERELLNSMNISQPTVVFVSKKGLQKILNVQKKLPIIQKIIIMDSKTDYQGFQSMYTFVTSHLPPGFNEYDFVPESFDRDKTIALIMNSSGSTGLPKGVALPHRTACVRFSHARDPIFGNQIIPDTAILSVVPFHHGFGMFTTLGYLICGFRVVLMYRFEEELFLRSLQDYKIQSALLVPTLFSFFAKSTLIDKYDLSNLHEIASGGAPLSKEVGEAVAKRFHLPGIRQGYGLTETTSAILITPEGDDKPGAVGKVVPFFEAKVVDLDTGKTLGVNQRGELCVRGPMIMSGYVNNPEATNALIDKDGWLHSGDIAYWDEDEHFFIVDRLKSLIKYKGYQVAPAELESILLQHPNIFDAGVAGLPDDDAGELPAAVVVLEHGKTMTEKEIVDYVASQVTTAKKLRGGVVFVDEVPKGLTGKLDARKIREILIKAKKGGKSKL
#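 Biochemical qHTS of compounds, final roughly 60 µM downward over six points, against 10 nM purified firefly luciferase using Km concentrations of substrates (10 uM D-luciferin, 10 uM ATP) in Tris acetate pH 7.5 buffer; luminescence output.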
# Rab9 promoter act – activates the Rab9 promoter; Huh7 Rab9 promoter-luciferase reporter, luminescence, 24 h; Potency, µM (titrated, usually from 9.22 µM), actives largely listed as activators; 2.8% of 320,000 active; AID 485297; note: nearly all actives have a fitted effect of over 60% in size
#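 Luminescence read-out: Huh7 cells stably expressing Rab9-luciferase, treated 24 h with compound at 37 °C, then lysed with luciferase reagent for 10 min at ambient before reading.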
# ELG1 DNA repair – inhibitors of ELG1-dependent DNA repair in HEK293T cells; Potency, µM (top dose mostly 46.1 µM), most hits filed as inhibitors; 2.3% of 330,000 active; HEK293T ELG1-luciferase reporter, luminescence, 16 h; DNA damage induced by 5-fluorouridine; note: nearly all actives have a fitted effect of over 55% in size
#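 DMSO vehicle served as the neutral condition. Each well held 2,000 cells given 5-fluorouridine plus compound; after 16 hr at 37 °C/5% CO2, ONE-Glo was added and luciferase measured 30 min later.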
# ELG1 genotoxic – inducers of genotoxicity in HEK293T ELG1-luciferase cells | Potency, µM (doses to about 46 µM), most hits filed as activators | HEK293T ELG1-luciferase reporter, luminescence, 16 h | 1.3% of 330,000 active; note: nearly all actives have a fitted effect of over 60% in size
#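 HEK293T cells expressing luciferase-tagged ELG1 were treated with compound or DMSO for 16 hr at 37°C. Luciferase activity was then read after 30 min with ONE-Glo at room temperature; rising signal flags genetic stress.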
# SMN2 splice enh – SMN2 splice variant enhancement | HEK293 SMN2-luciferase splicing reporter, luminescence, 30-36 h | AID 1458 | Potency, µM (top dose mostly 46.1 µM), usual class: activators | 2.8% of 210,000 active; note: nearly all actives have a fitted effect of over 55% in size
#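 HEK293 cells carry an SMN2 minigene-luciferase reporter in which exon 7 inclusion puts luciferase in frame. Cells were seeded at 2000 cells/well, attached for 10-12 hours, then exposed to compounds for 30-36 hours at 37C before ONE-Glo luminescence.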
# NPC1 prom act – activates the NPC1 promoter; 2.4% of 320,000 active; Huh7 NPC1 promoter luciferase reporter, 24 h; AID 485313; Potency, µM (doses to about 9.22 µM), actives largely listed as activators; note: nearly all actives have a fitted effect of over 60% in size
#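 Cells: Huh7 expressing luciferase under the NPC1 promoter, 1500/well. Seeded 2 h, compound added, incubated 24 h at 37 °C. Luciferase reagent, 10 min ambient, then luminescence.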
# Hits are given with their value; . = inactive; ? = inconclusive; / = no result shown; [ ] = remark or other dose. Calls come from the whole dose curve; as a rule, active = well fitted curve in the direction sought with a large enough effect; inconclusive = small, poorly fitted or top-dose-only effect, or another doubt; inactive = no such curve, though single readings can be large; an effect the other way counts as inactive or inconclusive.
SMILES,FLuc counter,Rab9 promoter act,ELG1 DNA repair,ELG1 genotoxic,SMN2 splice enh,NPC1 prom act
COc1ccc(N(C)S(=O)(=O)c2cccc(C(=O)Nc3ccc(-n4cnnn4)cc3)c2)cc1,.,.,18.4µM,.,.,.
N/C(=N\OC(=O)Cc1cccs1)c1ccccc1,15µM,.,?,?,.,?
O=C(O)c1ccc(-c2ccccc2)[nH]1,.,.,.,.,.,.
O=C(Nc1nc(-c2cccs2)cs1)c1ccc(Cl)cc1,10.7µM,.,.,?,.,.
Cc1ccc(-c2cc(C(=O)NCC3CCCO3)c3ccccc3n2)cc1C (configuration not stated),6.7µM,.,?,.,.,.
c1ccc2sc(-c3ccc4c(c3)OCO4)nc2c1,0.536µM,0.316µM,?,0.581µM,7.08µM,0.562µM
COc1ccc(C(=O)Nc2ccccc2C(=O)Nc2cc(C)ccn2)cc1,1.3µM,3.5µM,?,.,/,1.8µM
O=C1C(c2cc(=O)c3ccccc3[nH]2)=C(O)c2ccccc21,0.757µM,2.24µM,?,8.2µM,1µM,1.58µM
Cc1noc(C(C)C)c1C(=O)Nc1ccc(-c2nnc3n2CCCCC3)cc1,.,.,.,.,/,.
CCOC(=O)CSc1nc(-c2ccc(OC)cc2)ns1,23.9µM,.,?,.,.,.
O=C(NCC1CCCO1)c1cccc(Oc2ccccc2)c1 (configuration not stated),17µM,?,?,?,/,.
COC(=O)c1ccc(COc2ccc(NC(C)=O)cc2)o1,.,.,.,.,/,.
CCN(CC)Cc1c(O)ccc2c1O/C(=C\C=C\c1ccccc1)C2=O,12µM,.,.,.,/,.
COc1ccc(CNCCC(c2ccccc2)C2CCOC(C)(C)C2)cc1 (configuration not stated),.,.,.,.,.,.
COc1cccc2cc(-c3ccnc(=S)[nH]3)oc12,.,.,?,.,11µM,.
Cc1ccc(-c2csc(NC(=O)C3=NN(C4CCS(=O)(=O)C4)C(=O)CC3)n2)cc1 (configuration not stated),.,.,.,.,/,.
CC(/C=N/NC(=O)c1ccco1)=C\c1ccccc1,2.39µM,0.355µM,?,2.31µM,2.51µM,0.562µM
Cc1nnc(SCC(=O)Nc2ccc3[nH]c(=O)[nH]c3c2)s1,.,.,.,.,/,.
COc1ccc(/C=C2\SC(=O)N(CC(=O)NCCCn3ccnc3)C2=O)cc1,9.53µM,.,?,.,/,.
Cc1ccc(C(=O)COC(=O)c2cnccn2)cc1[N+](=O)[O-],.,.,.,.,.,.
Nc1c(C(=O)O)cnc2c(-c3ccc(Cl)cc3)cnn12,3µM,1µM,?,?,11µM,1.4µM
O=c1c2cc(F)ccc2sn1-c1ccccc1,?,.,?,.,/,.
CCN(C[C@H]1N[C@@](C)(C(=O)OC)[C@H]2C(=O)N(C)C(=O)[C@@H]12)S(=O)(=O)c1ccc(C)cc1,/,/,.,.,/,/
Cc1cccc2sc(NC(=O)C3c4ccccc4Oc4ccccc43)nc12,.,.,?,.,.,.
CNS(=O)(=O)c1cccc(C(=O)OCC(=O)/C=C2/N(C)c3ccccc3C2(C)C)c1,.,.,?,.,.,.
SMILES,FLuc counter,Rab9 promoter act,ELG1 DNA repair,ELG1 genotoxic,SMN2 splice enh,NPC1 prom act
COc1cccc(CN(C)CC(=O)NC(=O)NCc2ccco2)c1,.,.[1.84 µM],.,.,.,.
COc1cccc(/C=N/NC(=O)c2ccc3nc[nH]c3c2)c1,15.1µM,.,?,.,/,.
Cc1noc(NS(=O)(=O)c2ccc(NC(=O)C(C)(C)C)cc2)c1C,.,.,.,.,/,.
CN(C)S(=O)(=O)c1ccc(C(=O)Nc2cccc(C(=O)N3CCOCC3)c2)cc1,.,.,.,.,/,.
CCOC(=O)c1sc(=NC(=O)c2cc(OC)c(OC)c(OC)c2)n(C)c1C,.,.,.,.,.,.
COc1ccc(Cc2nc(C(=O)NCc3ccccc3OC)cs2)cc1,.,.,.,.,.,.
O=C(NCCSCc1ccco1)Nc1cc(Cl)cc(Cl)c1,26.9µM,.,.,.,/,.
Cc1ccsc1/C=N\NC(=O)c1ccc2c(c1)OCO2,3.79µM,1.41µM,?,?,?,1.41µM
